Compound activity (PubChem BioAssay)
SKN-1 inh – suppressors of acrylamide-induced Pgst-4::GFP reporter in worms, primary screen, SKN-1 inhibitor project, whole organism, uHTS, GFP/RFP fluorescence ratio, strain VP596; C. elegans VP596 Pgst-4::GFP/RFP ratio, 24 h; inhibition, % at 21.8 µM; hit rate 0.49% among 360,000; AID 624304, 2012;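 active means interference check ratio from 0.5 to 1.5 plus GFP to RFP signal ratio inhibition reaching or exceeding a fixed threshold, cut at about 30% in these data, passing the limit was not always enough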
ATG4B inhibitor – ATG4B protease inhibitors, primary screen, biochemical, fluorescence, uHTS | AID 504462, 2011 | ATG4B cleavage of LC3-PLA2, NBD-HPC fluorescence, 1 h | inhibition, % at 8.33 µM | Cysteine protease ATG4B (Homo sapiens), Q9Y4P1 | hit rate 0.51% among 340,000; in the data active means inhibition above about 40%
CHRM1 agonist – human M1 muscarinic receptor agonists, primary screen, Fluo-8 calcium fluorescence, CHO-K1 cells, HTS; Muscarinic acetylcholine receptor M1 (Homo sapiens), P11229; CHO-K1 hM1, agonist mode; 0% DMSO, 100% acetylcholine EC100; activation, % at 3 µM; hit rate 0.33% among 360,000; AID 588814, 2011;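 active means activation above the run's mean compound activation plus 3 SD, cut at about 16% in these data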;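 further: peak over basal fluorescence ratio within a 140 s kinetic read after compound addition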
Target sequence (P11229 whole entry, looked up): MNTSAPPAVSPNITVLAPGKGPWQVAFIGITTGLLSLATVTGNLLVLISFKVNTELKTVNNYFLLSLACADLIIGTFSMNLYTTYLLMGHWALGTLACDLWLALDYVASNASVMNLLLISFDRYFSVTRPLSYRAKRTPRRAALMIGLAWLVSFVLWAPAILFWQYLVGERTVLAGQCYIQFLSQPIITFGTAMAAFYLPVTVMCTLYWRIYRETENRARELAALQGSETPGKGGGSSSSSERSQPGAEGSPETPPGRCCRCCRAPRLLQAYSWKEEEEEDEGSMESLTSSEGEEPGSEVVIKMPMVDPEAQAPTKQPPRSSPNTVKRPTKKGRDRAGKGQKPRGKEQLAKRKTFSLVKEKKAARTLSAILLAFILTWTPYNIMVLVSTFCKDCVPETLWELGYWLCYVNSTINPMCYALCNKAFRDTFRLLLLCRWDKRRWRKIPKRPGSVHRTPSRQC
Myeloid diff 2 – induction of myeloid progenitor differentiation, primary screen, cell-based, flow cytometry, MLPCN library; ER-HoxA9 myeloid progenitors, lysozyme-GFP differentiation; AID 624256, 2012; calls only at 10 µM; hit rate 1% among 360,000;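 active means normalized GFP-positive differentiation at or above the plate's own cutoff, the solvent-only control mean plus 3 SD; inconclusive means no clear call, values can overlap the other calls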;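 further: cells exposed to compound for four days before flow analysis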
CHRM1 antagonist – human M1 muscarinic receptor antagonists, primary screen, CHO-K1 cells, Fluo-8 calcium fluorescence, 1536-well | inhibition, % at 3 µM | CHO-K1 hM1, ACh EC80 antagonist | Muscarinic acetylcholine receptor M1 (Homo sapiens), P11229 | hit rate 1.3% among 360,000;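 active means percent inhibition above its own plate's cutoff, namely the mean of that plate's compound wells plus 3 SD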;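 further: peak over basal fluorescence ratio during 140 s after agonist addition; 0% = ACh EC80 plus DMSO and 100% = DMSO alone without agonist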
CHRM1 PAM – human M1 muscarinic receptor positive allosteric modulators, primary screen, CHO-K1 cells, Fluo-8 calcium fluorescence, 1536-well | Muscarinic acetylcholine receptor M1 (Homo sapiens), P11229 | CHO-K1 hM1, ACh EC20; 0% = ACh EC20, 100% = maximal ACh | activation, % at 3 µM | hit rate 0.088% among 360,000 | AID 588819, 2011; in the data active means activation above about 19%, passing the limit was not always enough
Starred values were filed as active, the others as inactive. The list is not random: actives were taken first. Their share in the collection is about 3.5%.

Screening CCOc1ccc(OCc2ccc(C(=O)N3N=C(C(F)F)CC3(O)C(F)F)o2)cc1 (stereo not given) returned SKN-1 inh -43, ATG4B inhibitor -6, CHRM1 agonist -7, Myeloid diff 2 inactive, CHRM1 antagonist 9 and CHRM1 PAM -6.
C[C@H](CO)N1C[C@H](C)[C@@H](CN(C)S(=O)(=O)c2ccccc2)OCc2cnnn2CCCC1=O was read as SKN-1 inh 5, CHRM1 agonist -4, Myeloid diff 2 inactive, CHRM1 antagonist -6 and CHRM1 PAM 5.
CC(C)(C)N1CC(OC(N)=O)C1 was read as SKN-1 inh 2, ATG4B inhibitor -5, CHRM1 agonist -10, Myeloid diff 2 active, CHRM1 antagonist 3 and CHRM1 PAM -3.
For c1ccc(-c2nnc(N3CCN(c4ccccc4)CC3)nc2-c2ccccc2)cc1 the results were SKN-1 inh -6, ATG4B inhibitor -5, CHRM1 agonist -2, Myeloid diff 2 inactive, CHRM1 antagonist -17 and CHRM1 PAM 14.
For Cn1nnc2c(C(N)=O)ncn2c1=O the results were SKN-1 inh 3, CHRM1 agonist -2, Myeloid diff 2 active, CHRM1 antagonist -35 and CHRM1 PAM 5.
For O=C(C(=O)N1CCN(c2cccc(Cl)c2)CC1)c1cn(CC(=O)N2CCOCC2)c2ccccc12 the results were SKN-1 inh 20, ATG4B inhibitor -14, CHRM1 agonist -3, Myeloid diff 2 inactive, CHRM1 antagonist -3 and CHRM1 PAM 2.
`Oc1ccc(-c2csc(Nc3ncccn3)n2)c(O)c1` gave SKN-1 inh 6, ATG4B inhibitor 1, CHRM1 agonist -4, Myeloid diff 2 inactive, CHRM1 antagonist -2 and CHRM1 PAM 2.
Screening O=c1c2ccccc2nc(SCc2nnc(-c3ccccc3Br)o2)n1-c1ccccc1 returned SKN-1 inh 6, ATG4B inhibitor 45*, CHRM1 agonist -5, Myeloid diff 2 inactive, CHRM1 antagonist -3 and CHRM1 PAM 2.
Screening O=C(OCCCOC(=O)c1cc[n+]([O-])cc1)c1cc[n+]([O-])cc1 returned SKN-1 inh -4, ATG4B inhibitor 5, CHRM1 agonist 3, Myeloid diff 2 inactive, CHRM1 antagonist -6 and CHRM1 PAM 26*.
Screening O=C(OCc1ccccc1C(F)(F)F)c1ccc(Br)c(S(=O)(=O)N2CCOCC2)c1 returned SKN-1 inh -2, ATG4B inhibitor -51, CHRM1 agonist -2, Myeloid diff 2 inactive, CHRM1 antagonist 3 and CHRM1 PAM 0.
CC1CN(CC(=O)Nc2nc(-c3ccc(Cl)cc3)cs2)CC(C)O1 (stereo not given) was read as SKN-1 inh 3, ATG4B inhibitor 3, CHRM1 agonist 3, Myeloid diff 2 active, CHRM1 antagonist -14 and CHRM1 PAM 19.
For O=C(CSc1nc2c(c(=O)[nH]1)CCC2)Nc1cccc(Cl)c1 the results were SKN-1 inh -25, ATG4B inhibitor -6, CHRM1 agonist 17*, Myeloid diff 2 inactive, CHRM1 antagonist -12 and CHRM1 PAM 15.
CN1CCN(C2=C(Cl)C(=O)N(Cc3ccccc3)C2=O)CC1 was read as SKN-1 inh -8, ATG4B inhibitor -5, CHRM1 agonist -6, Myeloid diff 2 inactive, CHRM1 antagonist 27* and CHRM1 PAM -26.
Screening O=C(NCCSCc1ccccc1)c1ccccc1 returned SKN-1 inh 6, ATG4B inhibitor 1, CHRM1 agonist -6, Myeloid diff 2 inactive, CHRM1 antagonist -14 and CHRM1 PAM 11.
Screening CCOC(=O)C1CCN(c2ccccc2CN2CCN(c3ccccc3OCC)CC2)CC1 returned SKN-1 inh 4, ATG4B inhibitor -1, CHRM1 agonist -7, Myeloid diff 2 inactive, CHRM1 antagonist 48* and CHRM1 PAM -23.
For Cc1ccccc1-n1c(SCC(=O)c2c(N)n(C)c(=O)n(C)c2=O)nc2sc3c(c2c1=O)CCCC3 the results were SKN-1 inh 1, ATG4B inhibitor -4, CHRM1 agonist -1, Myeloid diff 2 active, CHRM1 antagonist 10 and CHRM1 PAM 0.
For CC(C)CNS(=O)(=O)c1ccc(CCC(=O)NCc2cccnc2)cc1 the results were SKN-1 inh 12, ATG4B inhibitor 3, CHRM1 agonist -5, Myeloid diff 2 active, CHRM1 antagonist 13 and CHRM1 PAM 2.
`CCOc1ccc(NS(=O)(=O)c2ccc3c(c2)N(C(C)=O)CC3)cc1` gave SKN-1 inh -7, ATG4B inhibitor -10, CHRM1 agonist -1, Myeloid diff 2 inactive, CHRM1 antagonist -4 and CHRM1 PAM 9.
`CC(C)=CCN1CCN(Cc2cn[nH]c2C2CCCCC2)CC1CCO` (stereo not given) gave ATG4B inhibitor -7.
`Cc1ccccc1Sc1ccc(N)cn1` gave SKN-1 inh 17, ATG4B inhibitor -2, CHRM1 agonist -4, Myeloid diff 2 active, CHRM1 antagonist 59* and CHRM1 PAM -26.
For COc1cc2c(cc1OC)C(C)N(CCN1C(=O)c3ccccc3C1=O)CC2 (stereo not given) the results were SKN-1 inh -11, ATG4B inhibitor -4, CHRM1 agonist -6, Myeloid diff 2 active, CHRM1 antagonist -19 and CHRM1 PAM 6.
`N#C/C(=N/Nc1ccc(OC(F)(F)F)cc1)C(N)=S` gave SKN-1 inh 54*, ATG4B inhibitor -1, CHRM1 agonist 7, Myeloid diff 2 inactive, CHRM1 antagonist 15 and CHRM1 PAM -4.
`COc1ccc(C(=O)c2[nH]c(N)c(C(=O)NCCc3c[nH]c4ccccc34)c2-c2ccc(OC)c(OC)c2)cc1` gave SKN-1 inh 12 and Myeloid diff 2 inactive.
For CCc1c(C)nc2cc(-c3ccccc3)[nH]n2c1=O the results were SKN-1 inh 36*, ATG4B inhibitor 0, CHRM1 agonist -5, Myeloid diff 2 inactive, CHRM1 antagonist -10 and CHRM1 PAM 4.
O=C(COc1ccc(Cl)cc1Br)Nc1nnc(C2CC2)s1 was read as SKN-1 inh 6, ATG4B inhibitor -5, CHRM1 agonist -8, Myeloid diff 2 inactive, CHRM1 antagonist -1 and CHRM1 PAM -3.
`CCN(CC)c1ccc(/C=C(/C#N)C(=O)NCc2ccccc2)o1` gave SKN-1 inh 12, ATG4B inhibitor 0, CHRM1 agonist 16*, Myeloid diff 2 inactive, CHRM1 antagonist 9 and CHRM1 PAM -2.
For COc1ccc(N(Cc2cc3cccc(C)c3[nH]c2=O)S(=O)(=O)c2ccc(Cl)cc2)cc1 the results were SKN-1 inh 18, ATG4B inhibitor -3, CHRM1 agonist -3, Myeloid diff 2 inconclusive, CHRM1 antagonist -7 and CHRM1 PAM 4.
